# From PubChem BioAssay (NCATS)
# Where “and” joins values, the source holds several entries; their conditions need not be identical. Equal values may be shown once. Records with an inconclusive call do not appear. Entries that show only a call come without a potency. Values without a mark were called inactive. Calls of active or inactive are those of the source. Calls come from the whole dose curve; as a rule, active = well fitted inhibition curve with a large enough effect; inconclusive = small, poorly fitted or top-dose-only effect; inactive = flat fitted curve, though single readings scatter.
# Experiments:
# [1] = system: CRL-7250; assay: Cytotoxic Profiling of Annotated Libraries Using Quantitative High-Throughput Screening (AID 1296008); details: Five cell lines viability, CellTiter-Glo ATP luminescence, 48-72 h; max response: active compounds read low; note: potency is the fitted concentration of half-maximal effect
# How it was run: (§1)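 Cells exposed to compounds for 48 or 72 hr at 37 degrees Celsius. Viability read as ATP-coupled luminescence with CellTiter-Glo after 10 min at room temperature.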
# [2] = system: HEK293; assay: as above; details: Five cell lines viability, CellTiter-Glo ATP luminescence, 48-72 h; max response: active compounds read low
# How it was run: as §1
# [3] = system: HaCat; assay: as above; details: Five cell lines viability, CellTiter-Glo ATP luminescence, 48-72 h; max response: active compounds read low
# How it was run: as §1
# [4] = system: KB-3-1; assay: as above; details: Five cell lines viability, CellTiter-Glo ATP luminescence, 48-72 h; max response: active compounds read low
# How it was run: as §1
# [5] = system: NIH3T3; assay: as above; details: Five cell lines viability, CellTiter-Glo ATP luminescence, 48-72 h; max response: active compounds read low
# How it was run: as §1
# [6] = system: HACAT; assay: qHTS assay to identify novel small-molecules to repurpose for Merkel cell carcinoma treatment (AID 1296009); details: MCC and control cell lines, CellTiter-Glo viability, 72 h; at 44.8 µM (top of the series) unless noted
# How it was run: (§2)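 Cells were treated for 72 hr at 37 degree celsius with compounds in 8- or 11-point dose response. Viability was read by CellTiter-Glo luminescence, normalized to no-cell (cytotoxicity) and DMSO controls.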
# [7] = system: JCK; assay: qHTS profiling for inhibitors of Plasmodium falciparum proliferation (AID 504749); note: potency is the fitted concentration of half-maximal effect; details: P. falciparum in erythrocytes, SYBR Green DNA, 72 h; series mostly up to 28.7 µM
# How it was run: (§3)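 P. falciparum-infected erythrocytes (0.3% parasitemia, 2.5% hematocrit) incubated with compound 72 h at 37 C, 5% CO2. Parasite DNA detected by SYBR Green after lysis, overnight at room temperature; normalised to 0.29 uM artemisinin and DMSO.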
# [8] = system: N140; assay: as above; details: P. falciparum in erythrocytes, SYBR Green DNA, 72 h; series mostly up to 28.7 µM
# How it was run: as §3
# [9] = system: P93_24; assay: as above; details: P. falciparum in erythrocytes, SYBR Green DNA, 72 h; series mostly up to 28.7 µM
# How it was run: as §3
# [10] = system: P94_40; assay: as above; details: P. falciparum in erythrocytes, SYBR Green DNA, 72 h; series mostly up to 28.7 µM
# How it was run: as §3
# [11] = system: PAD; assay: as above; details: P. falciparum in erythrocytes, SYBR Green DNA, 72 h; series mostly up to 28.7 µM
# How it was run: as §3
# [12] = system: PC15; assay: as above; details: P. falciparum in erythrocytes, SYBR Green DNA, 72 h; series mostly up to 28.7 µM
# How it was run: as §3
# [13] = system: PC26; assay: as above; details: P. falciparum in erythrocytes, SYBR Green DNA, 72 h; series mostly up to 28.7 µM
# How it was run: as §3
# [14] = system: PC49; assay: as above; details: P. falciparum in erythrocytes, SYBR Green DNA, 72 h; series mostly up to 28.7 µM
# How it was run: as §3
# [15] = system: SC27B; assay: as above; details: P. falciparum in erythrocytes, SYBR Green DNA, 72 h; series mostly up to 28.7 µM
# How it was run: as §3
# [16] = system: TAB109; assay: as above; details: P. falciparum in erythrocytes, SYBR Green DNA, 72 h; series mostly up to 28.7 µM
# How it was run: as §3
# [17] = system: TAB113; assay: as above; details: P. falciparum in erythrocytes, SYBR Green DNA, 72 h; series mostly up to 28.7 µM
# How it was run: as §3
# [18] = system: TAB165; assay: as above; details: P. falciparum in erythrocytes, SYBR Green DNA, 72 h; series mostly up to 28.7 µM
# How it was run: as §3
# [19] = system: W2; assay: as above; details: P. falciparum in erythrocytes, SYBR Green DNA, 72 h; series mostly up to 28.7 µM
# How it was run: as §3
# [20] = system: HEK293T; assay: qHTS assay to identify novel small-molecules to repurpose for Merkel cell carcinoma treatment (AID 1296009); details: MCC and control cell lines, CellTiter-Glo viability, 72 h; at 44.8 µM (top of the series) unless noted
# How it was run: as §2
# Note: nearly all actives have a fitted effect of over 60% in size.
smiles,measurement,setting,value
O=C(c1ccccc1)c1ccc2n1CCC2C(=O)O (stereo unspecified),max response,[1],-6.97% and 1.24%
same,max response,[2],1.29% and -15.1%
same,outcome,[3],inactive
same,max response,[4],1.88% and -12.7% and 3.64%
same,max response,[5],-2.4% and -6.59%
same,outcome,[6],inactive
O=P(O)(O)C(O)(Cn1ccnc1)P(=O)(O)O,Potency,[7],inactive
same,Potency,[8],inactive
same,Potency,[9],inactive
same,Potency,[10],inactive
same,Potency,[11],inactive
same,Potency,[12],inactive
same,Potency,[13],inactive
same,Potency,[14],inactive
same,Potency,[15],inactive
same,Potency,[16],inactive
same,Potency,[17],inactive
same,Potency,[18],inactive
same,Potency,[19],inactive
same,outcome,[1],inactive
same,max response,[2],-11%
same,outcome,[3],inactive
same,max response,[4],-1.09% and 1.16%
same,max response,[5],-2.33%
same,outcome,[6],inactive [at 17.4 µM]
COc1cc2c(cc1OC)C1CC(=O)C(CC(C)C)CN1CC2 (stereo unspecified),Potency,[7],inactive
same,Potency,[8],inactive
same,Potency,[9],inactive
same,Potency,[10],inactive
same,Potency,[11],inactive
same,Potency,[12],inactive
same,Potency,[13],inactive
same,Potency,[14],inactive
same,Potency,[15],inactive
same,Potency,[16],inactive
same,Potency,[17],inactive
same,Potency,[18],inactive
same,outcome,[1],inactive
same,outcome,[2],inactive
same,outcome,[3],inactive
same,max response,[4],-0.991%
same,outcome,[5],inactive
same,outcome,[6],inactive
same,outcome,[20],inactive
Cc1ccc(S(=O)(=O)NC(=O)NN2CC3CCCC3C2)cc1 (stereo unspecified),outcome,[1],inactive
same,max response,[2],2.56%
same,outcome,[3],inactive
same,max response,[4],5.5% and -19.7%
same,max response,[5],2.24% and -2.1%
same,outcome,[6],inactive
CNC[C@@H](O)[C@@H](O)[C@H](O)[C@H](O)CO,Potency,[7],inactive
same,Potency,[8],inactive
same,Potency,[9],inactive
same,Potency,[10],inactive
same,Potency,[11],inactive
same,Potency,[12],inactive
same,Potency,[13],inactive
same,Potency,[14],inactive
same,Potency,[15],inactive
same,Potency,[16],inactive
same,Potency,[17],inactive
same,Potency,[18],inactive
same,Potency,[19],inactive
same,outcome,[1],inactive
same,outcome,[2],inactive
same,outcome,[3],inactive
same,max response,[4],5.74%
same,outcome,[5],inactive
same,outcome,[6],inactive
same,outcome,[20],inactive
COc1cc(OC)c(C(=O)CCCN2CCCC2)c(OC)c1,Potency,[7],inactive
same,Potency,[8],inactive
same,Potency,[9],inactive
same,Potency,[10],inactive
same,Potency,[11],inactive
same,Potency,[12],inactive
same,Potency,[13],inactive
same,Potency,[14],inactive
same,Potency,[15],inactive
same,Potency,[16],inactive
same,Potency,[17],inactive
same,Potency,[18],inactive
same,Potency,[19],inactive
same,outcome,[1],inactive
same,max response,[2],-1.67% and -16.3%
same,max response,[3],4.83% and -3.89%
same,max response,[4],-2.3% and 3.48%
same,max response,[5],-4.19%
same,outcome,[5],inactive
Cc1cccc(-c2[nH]ncc2-c2ccc3ncccc3n2)n1,max response,[1],-2.02%
same,max response,[2],-26.8%
same,outcome,[3],inactive
same,max response,[4],-11.3%
same,max response,[5],-18.1%
same,outcome,[6],inactive
Cc1ccc(NC(=O)c2ccc(CN3CCN(C)CC3)cc2)cc1Nc1nccc(-c2cccnc2)n1,Potency,[8],8.91 µM (active)
same,Potency,[9],10 µM (active)
same,Potency,[10],11.2 µM (active)
same,Potency,[11],10 µM (active)
same,Potency,[13],15.1 µM (active)
same,Potency,[16],10 µM (active)
same,Potency,[17],12.6 µM (active)
same,Potency,[18],11.2 µM (active)
same,Potency,[19],6.01 µM (active)
same,max response,[1],-2.19%
same,Potency,[2],18.7 µM (active) and 21.1 µM (active) and 11.6 µM (active)
same,outcome,[3],inactive
same,max response,[4],-0.677% and -9.97% and -10.5%
same,max response,[5],-15.2%
same,outcome,[5],inactive
same,outcome,[6],inactive
O=c1oc2cc(O)ccc2s1,Potency,[7],inactive
same,Potency,[8],inactive
same,Potency,[9],inactive
same,Potency,[10],inactive
same,Potency,[11],inactive
same,Potency,[12],inactive
same,Potency,[13],inactive
same,Potency,[14],inactive
same,Potency,[15],inactive
same,Potency,[16],inactive
same,Potency,[17],inactive
same,Potency,[18],inactive
same,max response,[1],4.4%
same,max response,[2],-4.04%
same,outcome,[3],inactive
same,max response,[4],-11.2% and -4.56%
same,max response,[5],-4.48%
same,outcome,[6],inactive
C[C@@H](c1ncncc1F)[C@](O)(Cn1cncn1)c1ccc(F)cc1F,max response,[1],-18.6%
same,max response,[2],-20.1%
same,outcome,[3],inactive
same,max response,[4],-4.61%
same,max response,[5],-4.26%
same,outcome,[6],inactive
O=C1NC(=O)C(c2ccccc2[N+](=O)[O-])=C1Nc1ccc(O)c(Cl)c1,max response,[1],-2.05%
same,outcome,[2],inactive
same,max response,[3],-25.3%
same,outcome,[4],inactive
same,outcome,[5],inactive
same,outcome,[20],inactive
